Data published in PubChem BioAssay (NCI).
About 79,000 compounds went through this panel and 15% of them were active in at least one assay; those are over-represented in the sample as a whole. No stated cut-off is given here; in the data, active means growth inhibition above about 70%; inactive means the rest.

Assays:
[1] = NCI Yeast Anticancer Drug Screen. Data for the rad50 strain (AID 155);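 further: 0% = growth of vehicle-only cultures of the same strain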; details: S. cerevisiae rad50 strain growth inhibition; at 50.0 µM; active compounds read high
Procedure, shortened: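 Vehicle-treated cultures provide the reference for the growth inhibition reported for compound-exposed, repair-deficient yeast.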

[2] = NCI Yeast Anticancer Drug Screen. Data for the mec2-1 strain (AID 157); details: S. cerevisiae mec2-1 strain, at 50.0 µM, active compounds read high
Procedure, shortened: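 Each compound was tested on mec2-1 yeast, a strain altered in DNA damage repair or cell cycle control. Growth inhibition is reported relative to vehicle.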

[3] = NCI Yeast Anticancer Drug Screen. Data for the sgs1 mgt1 strain (AID 161);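 further: 0% = growth of cultures given vehicle only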; details: S. cerevisiae sgs1 mgt1 strain, at 50.0 µM, active compounds read high
Procedure, shortened: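 Inhibition of yeast growth, normalised to vehicle-treated controls, is reported for a strain bearing genetic alterations in DNA damage repair.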

[4] = NCI Yeast Anticancer Drug Screen. Data for the cln2 rad14 strain (AID 165);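 further: 0% = growth equal to vehicle treated cultures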; details: S. cerevisiae cln2 rad14 strain, at 50.0 µM, active compounds read high
Procedure, shortened: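 Test compounds were added to cln2 rad14 yeast cultures; inhibition of growth was then determined by comparison with vehicle treatment.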

[5] = NCI Yeast Anticancer Drug Screen. Data for the bub3 strain (AID 167); details: S. cerevisiae bub3 mutant strain, at 50.0 µM, active compounds read high
Procedure, shortened: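 Mutant yeast screening strain plus compound; vehicle-treated cultures serve as the 0% inhibition reference.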

[6] = NCI Yeast Anticancer Drug Screen. Data for the mlh1 rad18 strain (AID 175); details: S. cerevisiae mlh1 rad18 strain growth inhibition; at 50.0 µM; active compounds read high
Procedure, shortened: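 Inhibition values reflect reduced growth of mutant yeast versus vehicle-treated controls following compound exposure; the mutations affect DNA damage repair.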

Measured: growth inhibition

COC1OCC(NC(C)=O)C(OC(C)=O)C1OC(C)=O (stereo unspecified)
inactive: [1] 12.4% | [2] -13.1% | [3] -4.1% | [4] 2.35% | [5] -1.3% | [6] -8%

O=C(Nc1ccccc1)Oc1cccc(-c2ccc(-c3ccccc3)cc2)c1
inactive: [1] 29.4% | [2] 6.5% | [3] 33.7% | [4] 18.9% | [5] 49.5% | [6] 18.2%

Nc1nc(N)nc(-c2ccccc2-c2nc(N)nc(N)n2)n1
inactive: [1] -5.65% | [2] -2.85% | [3] 3.45% | [4] -18% | [5] 14.2% | [6] 6.65%

O=C(Nc1ccc(Cl)cc1)Nc1nnc2nc(CC(=O)c3ccc4ccccc4c3)c(=O)[nH]n12
inactive: [1] 12.9% | [2] 9.45% | [3] 2.2% | [4] -16.3% | [5] 21.8% | [6] 1.3%

COc1ccc(CNc2ccccc2)cc1
inactive: [1] -2% | [2] 11.8% | [3] 3.65% | [4] 10.6% | [5] -4.05% | [6] -9.4%

c1ccc(/N=C2\c3ccccc3CN2c2ccccn2)nc1
inactive: [1] -21.9% | [2] 3.75% | [3] -7.6% | [4] -3.75% | [5] 9% | [6] -1.35%

C=CCO[Si](OCC=C)(OCC=C)OCC=C
inactive: [1] 0.85% | [2] -19% | [3] -6.2% | [4] 13.9% | [5] 9.6% | [6] 3.9%

CCOC(=O)/C(C)=C\C1C(C)=CC(=O)CC1(C)C (stereo unspecified)
inactive: [1] -0.05% | [2] -16.1% | [3] -5.1% | [4] -29% | [5] 20.4% | [6] -7.15%

O=c1[nH]cc(N=Cc2ccccc2O)c(=O)[nH]1.[Cl][Pt]
inactive: [1] 24.9% | [2] 9.05% | [3] 39% | [4] 3.35% | [5] 3.2% | [6] 0.4%

CC(C)c1ccc(/C=C2/CCCCC2=O)cc1
inactive: [1] -2.55% | [2] -15% | [3] -10.5% | [4] -68.8% | [5] -16.4% | [6] -24.9%

CCn1c2ccccc2c2ccc(N=Nc3ccccc3)cc21
inactive: [1] 36.8% | [2] 12.6% | [3] 19.2% | [4] -1.75% | [5] 22.8% | [6] 17.8%

O=P(O)(O)c1ccc(I)cc1
inactive: [1] 10.5% | [2] -30.6% | [3] -12.4% | [4] 0.75% | [5] -20.3% | [6] -5.9%

COC(=O)C1=NC(=O)C(C#N)=C(C(=O)OC)C1(C(=O)c1ccc(OC)cc1)c1ccc(OC)cc1 (stereo unspecified)
inactive: [1] -39.9% | [2] 3.7% | [3] -9.15% | [4] 13.8% | [5] 11.9% | [6] -12.1%

CC(C)(C)OC(=O)NC(CSCc1ccc(C(=O)c2ccccc2)cc1)C(=O)O (stereo unspecified)
inactive: [1] -23.9% | [2] -28.1% | [3] -15.3% | [4] 10.6% | [5] -12.8% | [6] -2.3%

CSc1cc(Cl)c(C)cc1S(=O)(=O)NC(=O)NNc1ccccn1
inactive: [1] -4.3% | [2] -1.6% | [3] 8.15% | [4] -2.05% | [5] -1.5% | [6] 21%

CCCCCCCCCCCCCCCCCCOC(=O)c1cccnc1
inactive: [1] 23.1% | [2] 10.3% | [3] 15.8% | [4] 20.7% | [5] 23.8% | [6] 27.3%

COc1cc(O)c(C(C)c2ccccc2)cc1N=O (stereo unspecified)
inactive: [1] -9.45% | [2] -11.6% | [3] -4.4% | [4] 4.15% | [5] 11.8% | [6] -6.15%

O=C1/C(=C/c2ccccc2)SC(=S)N1C1OC(CO)C(O)C(O)C1O (stereo unspecified)
inactive: [1] 3.45% | [2] 11.8% | [3] -8.4% | [4] 8.95% | [5] -3.95% | [6] 6.9%

N#CC(C(=O)O)C(c1c(Cl)cccc1Cl)C(C#N)C(=O)O (stereo unspecified)
inactive: [1] 23.2% | [2] -6.7% | [3] -0.7% | [4] -1.3% | [5] 5.25% | [6] 15.6%

CCC1C(OC)=CC2(CC)CC1(OC)OC2=O (stereo unspecified)
inactive: [1] -4.75% | [2] -0.3% | [3] -1.2% | [4] -2.45% | [5] 7.45% | [6] -3.35%

CCC(c1ccc(N(C)C)cc1)c1ccc(N(C)C)cc1
inactive: [1] 3.8% | [2] -48.9% | [3] 1.6% | [4] 8.35% | [5] 0.05% | [6] 4.2%

c1ccc2c(c1)NC(N1CCCCC1)=Nc1ncncc1-2
inactive: [1] 14.8% | [2] -8.15% | [3] 7.75% | [4] -15.1% | [5] -1.7% | [6] 2%

CCCCCO[Si](OCCCCC)(OCCCCC)OCCCCC
inactive: [1] 3.8% | [2] -9.3% | [3] 29.4% | [4] -4.4% | [5] 1.55% | [6] 10.9%

Cc1cc(C(C)C)c(C)cc1C(C)C
inactive: [1] -18.9% | [2] -4.25% | [3] -14.4% | [4] -7% | [5] -6.2% | [6] -4.15%

COC(=O)c1c(C(=O)c2ccccc2)nn2c(-c3ccccc3)c(-c3ccccc3)c(-c3ccccc3)c(-c3ccccc3)c12
inactive: [1] 10.3% | [2] -1.6% | [3] -23.6% | [4] 7.05% | [5] -1.1% | [6] 0.1%

N#Cc1ccccc1NC(=O)C(=O)C(C(=O)c1ccncc1)C1OC(=O)c2ccccc21 (stereo unspecified)
inactive: [1] -2.55% | [2] -17.1% | [3] -31.3% | [4] 10.1% | [5] -0.65% | [6] 5.3%

N#CC(NCc1cccc(CNC(C#N)c2ccccc2)c1)c1ccccc1 (stereo unspecified)
inactive: [1] -4.8% | [2] 8.4% | [3] -28.1% | [4] -16.4% | [5] -28.7% | [6] -19.8%

CC(C)(C)/[N+]([O-])=C/C1(C2(/C=[N+](\[O-])C(C)(C)C)Cc3ccccc3C2=O)Cc2ccccc2C1=O (stereo unspecified)
inactive: [1] 29.8% | [2] 3.75% | [3] 3.05% | [4] 15.6% | [5] 7.15% | [6] 31.9%

CC(=O)c1cccc(NC(=O)N2CCCCC2C)c1 (stereo unspecified)
inactive: [1] -4.9% | [2] 29.9% | [3] 8.9% | [4] -13.3% | [5] 15.2% | [6] -12.8%

CC(C)(C)[Si](C)(C)OCCCC#CCO
inactive: [1] 12.1% | [2] -5.3% | [3] -3.85% | [4] 14.4% | [5] -13.6% | [6] 24.3%

CC1(C)CCCCCCC2CC2CCCCCC(C)(C)C1=O (stereo unspecified)
inactive: [1] 1% | [2] -6.15% | [3] -4.8% | [4] 7.8% | [5] -11.5% | [6] 24.1%

CC(C)c1ccc(C(=O)OCCBr)cc1
inactive: [1] 18.7% | [2] -11.4% | [3] 16.2% | [4] -3.1% | [5] 1.7% | [6] 1.25%

COc1ccc(N=Cc2ccc(OC(=O)c3ccccc3)c(OC)c2)cc1
inactive: [1] 2.15% | [2] 0.5% | [3] 0.55% | [4] -0.8% | [5] 13.3% | [6] -23.5%

COc1ccc(Nc2cc[nH]c(=O)c2NC(C)=O)cc1
inactive: [1] 20.7% | [2] 4.9% | [3] 32.3% | [4] 14.7% | [5] 9.75% | [6] 21%

NCCCCC(N)C(=O)O (stereo unspecified)
inactive: [1] 7.4% | [2] 9.25% | [3] -33.9% | [4] 8.55% | [5] -2.1% | [6] 22%

CC(C)C(=O)OC1c2cc(OCCN(C)C)ccc2CC1C (stereo unspecified)
inactive: [1] -11% | [2] -6.75% | [3] -8.3% | [4] -27.9% | [5] -5.95% | [6] -33.9%

Cc1ccc(-c2nc3scc(C)n3n2)cc1
inactive: [1] 0.85% | [2] 6.6% | [3] -4.5% | [4] -29% | [5] 7.65% | [6] 8.85%

O/C=C(\Cl)CCl
inactive: [1] 17.2% | [2] -7.15% | [3] 12.4% | [4] 11.9% | [5] 5.1% | [6] 16.2%

C[Si](C)(CNCCN)O[Si](C)(C)CNCCN
inactive: [1] 6.3% | [2] -18.8% | [3] -3.3% | [4] 13.1% | [5] 5.9% | [6] 13.3%

S=C(Nc1ccccc1)N1N=C2c3ccccc3CC[C@H]2[C@@H]1c1ccccc1
inactive: [1] -24.3% | [2] -37.9% | [3] -37.5% | [4] -1% | [5] -28.2% | [6] -58.5%

O=C(Nc1ccccc1)C1CC=C2CCC3OC(=O)C1C23 (stereo unspecified)
inactive: [1] -11.4% | [2] -16.7% | [3] -23.4% | [4] -16% | [5] -14.7% | [6] -18.1%
